# Laboratory results: PubChem BioAssay (NCATS)
# Inconclusive results are not listed. A call without a number means that no potency is given here. Active and inactive are the calls of the source. Calls follow the shape of the dose curve; as a rule, active = well fitted curve in the direction sought with a large enough effect; inconclusive = small, poorly fitted or top-dose-only effect, or another doubt; inactive = no such curve, though single readings can be large; an effect the other way counts as inactive or inconclusive.
# How the values were obtained:
# [1] = target: Aldehyde dehydrogenase, mitochondrial (Homo sapiens) (UniProt P05091); test: qHTS for Inhibitors of the Aldehyde Dehydrogenase Family (ALDH2) Primary screen (AID 2061308); also: nearly all actives have a fitted effect of over 55% in size
# [2] = target: Retinaldehyde dehydrogenase 3 (Homo sapiens) (UniProt P47895); test: qHTS for Inhibitors of the Aldehyde Dehydrogenase Family (ALDH1A3) Primary screen (AID 2061315)
SMILES,Potency [1],Potency [2]
c1cncc(CNc2ncnc3ccc(-c4cccnc4)cc23)c1,inactive,inactive
NC(=O)c1cccc(C[C@H](C(=O)O)N2C(=O)c3ccc(C(=O)O)cc3C2=O)c1,inactive,inactive
Cc1ccc(CSc2nnc(-c3cccc4ccccc34)o2)cc1,inactive,inactive
COc1ccc(C2Nc3ccccc3C(=O)N2Cc2ccccc2OC)cc1COc1c(C)cc(NC(C)=O)cc1C (stereo not drawn),inactive,inactive
Cc1cc(-c2ccccc2)nc2c(C(=O)Nc3ccc(Cl)c(Cl)c3)cnn12,inactive,inactive
CCOc1ccc(C(=O)Oc2ccc(-c3nc4ccccc4[nH]3)cc2)cc1Cl,inactive,inactive
O=C(Nc1ncc(Cc2ccc(C(F)(F)F)cc2)s1)c1cccc(-c2ccccc2)c1,inactive,inactive
N#Cc1nc(Nc2cc(F)cc(F)c2)nc(NC2CCCC2)n1,inactive,inactive
COc1cccc(-c2csc(N3CCC(C(N)=O)CC3)n2)c1,inactive,inactive
Cc1cc(C)n2ncc(C(=O)Nc3cccc(C#N)c3)c2n1,inactive,inactive
O=C(NCCc1ccc2c(c1)OCO2)c1cc2sccc2[nH]1,inactive,inactive
O=[S+]([O-])(c1ccc2c(c1)OCCO2)N1CCN([S+](=O)([O-])c2c(O)cc(F)cc2F)CC1,inactive,inactive
Cc1ccc(NC(=O)c2cnn3c(-c4ccccc4)cc(C)nc23)cc1,inactive,inactive
O=C(OCC#CCSc1nnc(-c2cccc3ccccc23)o1)c1cnc[nH]1,inactive,inactive
O=S(=O)(Nc1ccc2ccccc2c1)c1ccc(NCc2ccc(Br)cc2O)cc1,inactive,inactive
Oc1cccc2cc(-c3ccccc3)cnc12,inactive,inactive
O=c1c2ccccc2nc2sc(Nc3cccc(N4CCN5CCCCC5C4)c3)nn12 (stereo not drawn),inactive,inactive
O=S(=O)(c1cccc(F)c1)N1CCN(S(=O)(=O)c2ccc3c(c2)OCCO3)CC1,inactive,inactive
Cc1cc(C)nc(NC(=S)N2CCN(c3cccc(C(F)(F)F)n3)CC2)c1,inactive,inactive
Cc1ccc(CNc2ncnc3ccc(-c4ccc(C(=O)N(C)C)o4)cc23)o1,inactive,inactive
O=C(CNC(=O)c1ccc2n[nH]nc2c1)OC(C(=O)Nc1cc(C(F)(F)F)ccc1Cl)c1ccccc1 (stereo not drawn),inactive,inactive
COc1ccccc1/C=C/C(=O)NCCc1nc2ccccc2n1CCOc1ccc(C)cc1,inactive,inactive
Cc1cccc(-n2cnc3cc(C(=O)N4CCCCC4)ccc32)c1,inactive,inactive

SMILES,Potency [1],Potency [2]
Cc1cc(C)nc(NC(=S)N2CCN(c3ccc4ncccc4c3[N+](=O)[O-])CC2)c1,inactive,inactive
Cn1c2cc(Br)sc2c2cnn(Cc3ccc(F)cc3)c(=O)c21,inactive,inactive
COc1ccc(OC2=NS(=O)(=O)c3ccccc32)cc1,inactive,inactive
Cc1ccc(-c2ccc(=O)n(CC(=O)N(C)C(C)c3ccco3)n2)cc1 (stereo not drawn),inactive,inactive
O=C1CCCC2=C1C(c1ccc(F)cc1)N=C(Nc1nc3ccccc3o1)N2 (stereo not drawn),inactive,inactive
O=C(Nc1ccc(O)c2ncccc12)c1ccccc1F,inactive,inactive
Cc1nc(N2CCOCC2)c2nc(-c3ccccc3)n(CC(C)(C)CN(C)C)c2n1,inactive,inactive
Cc1nc(Nc2nc3ccccc3o2)nc2c1CCCC2,inactive,inactive
Cc1ccc(S(=O)(=O)Nc2ccccc2C(=O)Nc2nc(-c3ccc(Cl)cc3)cs2)cc1,inactive,inactive
COc1ccc(NC(=S)N2CCN(c3cccc(C(F)(F)F)c3)CC2)nc1,inactive,inactive
O=C(Nc1ccc2ccccc2c1)Nc1nnc(-c2ccncc2)s1,inactive,inactive
c1cncc(-c2ccc3ncnc(NCc4cccs4)c3c2)c1,inactive,inactive
O=C(Cn1ncccc1=O)NCCc1ccccc1,inactive,inactive
O=C1CCCC2=C1C(c1[nH]ncc1Cl)NC(=NCCc1ccc(O)cc1)N2 (stereo not drawn),inactive,inactive
Cc1cc(C(=O)Nc2ccc(NC(=O)Cc3ccc(Cl)c(Cl)c3)cc2)no1,inactive,inactive
Cc1ccc(-c2ccc(=O)n(CC(=O)N(C)C(C)C(C)C)n2)cc1 (stereo not drawn),inactive,inactive
COc1ccccc1C1=Nn2c(COc3ccccc3)nnc2SC1,inactive,inactive
O=C(OCC#CCSc1nnc(-c2ccc3ccccc3c2)o1)c1ccccc1,inactive,inactive
Cc1ccc(-c2cc(C(=O)N(C)c3ccccc3)c3ccccc3n2)cc1C,inactive,inactive
Cc1noc(C)c1-c1ccc2ncnc(NCc3cccc(-c4ccccc4)c3)c2c1,inactive,inactive
Cc1ccc(-c2cc(C(=O)Nc3ccccc3)c3ccccc3n2)cc1C,inactive,inactive
COc1ccc(-c2ccc3ncnc(NCC4CCCO4)c3c2)cc1OC (stereo not drawn),inactive,inactive
c1cncc(-c2ccc(CNc3nc(N4CCCC4)nc4ccccc34)cc2)c1,inactive,inactive

SMILES,Potency [1],Potency [2]
O=C(c1ccc2c(c1)ncn2-c1ccccc1)N1CCCCC1,inactive,inactive
O=C(Nc1ccc(-c2nc3ccccc3[nH]2)cc1)c1ccc(Cl)c(Cl)c1,inactive,inactive
Cc1ccc(-c2cc(C(=O)NCc3ccc(S(C)(=O)=O)cc3)c3ccccc3n2)cc1C,inactive,inactive
CCc1ccc(NC(=O)c2cnn3c(C)cc(C)nc23)cc1,inactive,inactive
NC(=O)C1CCN(c2nc(-c3ccccc3C(F)(F)F)cs2)CC1,inactive,inactive
CCCCNc1nc(C)nc2c1nc(-c1ccccc1)n2C1CCN(Cc2ccccc2)C1 (stereo not drawn),inactive,inactive
O=C(NC1CCCc2c1cnn2-c1ccc(F)cc1F)c1cnon1 (stereo not drawn),inactive,inactive
Cc1cc(C)nc(NC(=S)N2CCN(c3cc(Cl)c(Cl)c(Cl)c3)CC2)c1,inactive,inactive
Cc1ccc(S(=O)(=O)Nc2cnccc2C(=O)Nc2nc(C3CCC3)cs2)cc1,inactive,inactive
COc1ccc(-c2nnc3n2N=C(c2ccccc2OC)CS3)cc1,inactive,inactive
Cc1ccnc(C(=S)N2CCN(c3cccc(C(F)(F)F)c3)CC2)c1,inactive,inactive
CN1CCN(c2cc(-c3cc(O)c4ncccc4c3)ccn2)CC1,inactive,inactive
COc1ccc(-c2ccc3ncnc(NCc4ccc(C)o4)c3c2)cc1OC,inactive,inactive
CC1=C(C(=O)Nc2ccccc2Cl)C(c2ccccc2Br)N=C(Nc2nc3ccccc3o2)N1 (stereo not drawn),inactive,inactive
O=S(=O)(Nc1ccccc1F)c1ccc(O)c2ncccc12,inactive,inactive
Cc1ccc(S(=O)(=O)Nc2ccccc2N2CCCCC2)s1,inactive,inactive
COc1ccc(-c2csc(NC(=O)c3ccccc3NS(=O)(=O)c3ccc(C)cc3)n2)cc1,inactive,inactive
Cc1nc(NC2CCCCC2)c2nc(-c3ccccc3)n(CCCN(C)C)c2n1,inactive,inactive
C(=C/c1cccs1)/c1ccncc1,inactive,inactive
CN(C)CC(=O)NC1CCCc2c1cnn2-c1ccc(F)cc1F (stereo not drawn),inactive,inactive
Cc1cc(N[S+](=O)([O-])c2ccc(NC(=O)Cc3ccc4c(c3)OCCO4)cc2)no1,inactive,inactive
Cc1ccc(-c2cc(C(=O)Nc3ccccc3C)c3ccccc3n2)cc1C,inactive,inactive
Cc1ccc(NC(=O)c2ccncc2NS(=O)(=O)c2ccc(C)cc2)cc1,inactive,inactive

SMILES,Potency [1],Potency [2]
Cc1c(P(=S)(c2ccccc2)c2ccccc2)[n+]2ccccc2n1Cc1ccccc1,inactive,inactive
O=C1c2ccccc2C(=O)N1c1ccc(O)cc1,inactive,inactive
O=C(O)c1ccc(CSc2nnc(-c3cccc(S(=O)(=O)NC4CCCC4)c3)n2-c2ccc(F)cc2)cc1,inactive,inactive
Cc1cc(C)nc(NC(=S)N2CCN(c3cccc(S(C)(=O)=O)c3)CC2)c1,inactive,inactive
COc1cc(O)c(C(CC(=O)N2CCCC(C(=O)c3ccccc3)C2)c2ccc3c(c2)OCO3)c(OC)c1 (stereo not drawn),inactive,inactive
O=C(O)CC(=O)OC[C@H]1O[C@@H](Oc2ccc3c(c2)OC[C@H]2c4cc5c(cc4O[C@@H]32)OCO5)[C@H](O)[C@@H](O)[C@@H]1O,inactive,inactive
CCCn1c(C)nc2c(NCC3CCCN3CC)nc(C)nc21 (stereo not drawn),inactive,inactive
CCOC(=O)c1cnc2ccc(-c3cncc(NS(=O)(=O)c4ccccc4)c3)cn12,inactive,inactive
O=C(CCCCSc1nnc(-c2cccc3ccccc23)o1)Oc1ccc(F)cc1,inactive,inactive
O=C1CCCC2=C1C(c1[nH]ncc1Cl)N=C(Nc1nc3c(Br)cccc3o1)N2 (stereo not drawn),inactive,inactive
FC(F)(F)c1ccccc1-c1nc2c(c(NCc3ccc(-c4cccnc4)cc3)n1)CCC2,inactive,inactive
COc1cccc(C2=Nn3c(nnc3-c3cc(OC)cc(OC)c3)SC2)c1,inactive,inactive
CCN1CCN(Cc2ccc(C(=O)Nc3ccc(C)c(Oc4ccc5c(c4)CC(=O)N5)c3)cc2C(F)(F)F)CC1,inactive,inactive
N#CN1CCC(NC(=O)c2cccc(C(F)(F)F)c2)CC1,inactive,inactive
N#Cc1ccc(NS(=O)(=O)c2ccc3c(c2)CCC(=O)N3)cc1,inactive,inactive
Brc1sc2c(c1-c1nc3ccccc3s1)CCNC2,inactive,inactive
COc1ccc(-c2ccc3ncnc(NCc4nc(C)cs4)c3c2)cc1OC,inactive,inactive
Brc1cnc2nc(SCc3ccccn3)[nH]c2c1,inactive,inactive
Cc1nc(NC2CCCCC2)c2nc(-c3ccccc3)n(CCCN3CCOCC3)c2n1,inactive,inactive
CCCCNC(=S)NCCCN(Cc1ccc(Cl)c(Cl)c1)c1ccc(Br)cn1,inactive,inactive
